# Where “and” joins values, the source holds several entries; their conditions need not be identical. Identical values can stand only once. Calls of active or inactive are those of the source.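 The calls were made as follows, unless noted: active = at least 20% inhibition of 6-phosphogluconate dehydrogenase activity; inactive = the rest.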
# Tests used:
# [1] = hESC survival regulators, cell-based (AID 493140; call rule not given here;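 also: cells exposed to compounds for four days before counting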); conditions: human embryonic stem cell survival screen; stronger effect = higher value
# [2] = liver-stage malaria parasite growth inhibition, primary screen, cell-based, HepG2, luciferase luminescence, HepG2 viability (AID 624349; in the data active = parasite load remaining mostly below about 12%, no sharp cut-off; inactive = mostly above about 10%;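 also: 100% = mean of DMSO negative control wells on the same plate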); conditions: P. berghei liver stage in HepG2, luciferase luminescence, concentration not given here; parasite load remaining: stronger effect = lower value; viability: measured here: HepG2 viability without parasites
# [3] = biological target: 6-phosphogluconate dehydrogenase, decarboxylating (Homo sapiens) (UniProt P52209); experiment: 6PGD enzyme inhibitors, primary screen, biochemical, human, recombinant enzyme, NADPH absorbance (AID 1159550); conditions: recombinant 6PGD, NADPH absorbance 341 nm; at 10 µM; stronger effect = higher value
# [4] = sensitizers of A549 cells to miR-34 induction, primary screen, imaging, A549 dox-inducible miR-34, nuclei and caspase counts (AID 1347080;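 active = compounds whose cell count with miR-34 switched on is under 0.7 times the count with it off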); conditions: A549 miR-34 inducible, Hoechst nuclei count, 48 h
# [5] = survival rescue of mitochondrial mutant cells in low glucose, primary screen, MELAS cybrids, Rieske KO mouse fibroblasts, CellTiter-Glo (AID 1508586;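 active = mean z-score across replicates of 1.96 or higher in either the MELAS or the Rieske mutant cell line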;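 also: z relative to plate mean and SD of compound and empty wells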)
# [6] = biological target: Mitogen-activated protein kinase 7 (Homo sapiens) (UniProt Q13164); experiment: ERK5 transactivation activators in reporter cells, primary screen, cell-based, HTS (AID 1508626;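 active = luciferase signal above three times the same-plate solvent-only control wells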;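 also: luciferase driven by Gal4-ERK5 fusion binding five Gal4 sites before minimal TATA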); conditions: HeLa Gal4-ERK5 transactivation, 18 h, at 5 µM, stronger effect = higher value
# [7] = viability rescue of complex I mutant cybrids, primary screen, cell-based, galactose medium, ATP luminescence (AID 1645843;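 active = z-score of at least 1.8 in each of two replicates, scored against plate mean and spread of sample wells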;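 also: positive z means more ATP and so rescue of galactose-driven cybrid death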); conditions: complex I mutant cybrid cells, 72 h, stronger effect = higher value
# [8] = biological target: NAD(+) hydrolase SARM1 (Homo sapiens) (UniProt Q6SZW1); experiment: SARM1 TIR NADase inhibitors, cell lysate, NAD-Glo luminescence (AID 1508614;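 active = compound whose remaining NAD level is above about 45 nM, limit read from the data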;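 also: higher remaining NAD means stronger inhibition of SARM1 NADase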); conditions: SAM-TIR HEK293T lysate NADase, at 1 µM, stronger effect = higher value
# [9] = stronger effect = lower value, cell number ratio, induced over uninduced
# [10] = measured here: relative caspase fold change +Dox/-Dox
# [11] = measured here: total cells with miR-34 induction, stronger effect = lower value
# [12] = measured here: total cells without miR-34 induction
# [13] = MELAS cybrid survival, CellTiter-Glo 48 h, stronger effect = higher value
# [14] = Rieske KO mouse fibroblast survival, CellTiter-Glo 72 h
# Chain of 6-phosphogluconate dehydrogenase, decarboxylating (Homo sapiens) (P52209 whole entry, looked up): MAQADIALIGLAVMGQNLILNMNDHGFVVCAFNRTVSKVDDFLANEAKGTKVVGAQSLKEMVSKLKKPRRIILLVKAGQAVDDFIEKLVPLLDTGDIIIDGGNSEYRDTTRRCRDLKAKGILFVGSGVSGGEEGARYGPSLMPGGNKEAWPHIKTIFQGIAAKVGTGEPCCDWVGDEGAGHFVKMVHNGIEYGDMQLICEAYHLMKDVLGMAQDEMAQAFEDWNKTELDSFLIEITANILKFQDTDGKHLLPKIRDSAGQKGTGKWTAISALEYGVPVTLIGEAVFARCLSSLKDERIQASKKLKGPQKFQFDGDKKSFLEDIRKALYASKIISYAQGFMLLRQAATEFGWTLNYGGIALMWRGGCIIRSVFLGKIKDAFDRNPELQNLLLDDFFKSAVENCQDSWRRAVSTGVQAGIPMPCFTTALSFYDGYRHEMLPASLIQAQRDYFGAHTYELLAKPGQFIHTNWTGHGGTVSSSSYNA
# Chain of NAD(+) hydrolase SARM1 (Homo sapiens) (Q6SZW1 whole entry, looked up): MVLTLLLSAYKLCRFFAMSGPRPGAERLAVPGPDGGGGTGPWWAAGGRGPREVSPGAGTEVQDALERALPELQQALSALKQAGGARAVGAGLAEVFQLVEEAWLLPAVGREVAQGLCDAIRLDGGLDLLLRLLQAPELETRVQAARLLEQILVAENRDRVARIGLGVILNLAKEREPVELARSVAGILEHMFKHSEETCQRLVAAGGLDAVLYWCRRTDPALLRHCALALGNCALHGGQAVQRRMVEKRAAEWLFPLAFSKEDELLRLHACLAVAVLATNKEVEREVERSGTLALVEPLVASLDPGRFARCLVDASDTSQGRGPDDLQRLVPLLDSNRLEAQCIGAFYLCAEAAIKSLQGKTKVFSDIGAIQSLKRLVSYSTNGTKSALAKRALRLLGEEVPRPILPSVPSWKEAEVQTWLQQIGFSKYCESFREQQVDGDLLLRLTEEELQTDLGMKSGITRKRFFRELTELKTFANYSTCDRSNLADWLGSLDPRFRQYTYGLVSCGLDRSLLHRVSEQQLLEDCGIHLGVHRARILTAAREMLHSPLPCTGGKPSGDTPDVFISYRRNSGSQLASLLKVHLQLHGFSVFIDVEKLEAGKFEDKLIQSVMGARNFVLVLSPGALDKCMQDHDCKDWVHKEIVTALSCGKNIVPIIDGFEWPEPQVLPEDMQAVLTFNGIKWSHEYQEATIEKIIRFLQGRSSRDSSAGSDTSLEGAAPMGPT
# Chain of Mitogen-activated protein kinase 7 (Homo sapiens) (Q13164 whole entry, looked up, the tested form may be a part): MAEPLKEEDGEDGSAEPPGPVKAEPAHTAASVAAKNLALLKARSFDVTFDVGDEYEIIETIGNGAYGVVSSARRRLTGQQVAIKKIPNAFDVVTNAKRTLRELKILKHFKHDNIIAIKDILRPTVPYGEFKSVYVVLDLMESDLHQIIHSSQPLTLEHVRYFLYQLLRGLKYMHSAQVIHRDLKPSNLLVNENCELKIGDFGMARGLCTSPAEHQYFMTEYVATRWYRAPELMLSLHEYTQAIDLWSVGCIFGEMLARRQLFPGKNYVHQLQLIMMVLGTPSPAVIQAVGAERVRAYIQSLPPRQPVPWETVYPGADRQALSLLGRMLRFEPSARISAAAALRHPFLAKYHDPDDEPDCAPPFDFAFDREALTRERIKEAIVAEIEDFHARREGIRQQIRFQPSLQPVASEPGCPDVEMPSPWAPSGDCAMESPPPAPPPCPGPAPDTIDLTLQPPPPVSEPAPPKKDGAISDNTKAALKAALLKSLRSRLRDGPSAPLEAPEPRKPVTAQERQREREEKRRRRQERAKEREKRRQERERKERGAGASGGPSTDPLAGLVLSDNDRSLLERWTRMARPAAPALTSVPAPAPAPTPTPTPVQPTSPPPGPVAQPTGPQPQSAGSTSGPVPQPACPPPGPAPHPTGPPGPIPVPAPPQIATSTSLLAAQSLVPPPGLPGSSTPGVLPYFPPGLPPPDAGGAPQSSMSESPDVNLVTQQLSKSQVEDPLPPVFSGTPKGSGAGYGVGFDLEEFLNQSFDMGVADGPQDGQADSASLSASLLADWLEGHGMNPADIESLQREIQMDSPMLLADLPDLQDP
structure (smiles),measurement,setting,value
C[C@H](CCC(=O)O)[C@H]1CC[C@H]2[C@@H]3CC[C@@H]4C[C@H](O)CC[C@]4(C)[C@H]3CC[C@]12C,survival,[1],3.25 (inactive)
same,parasite load remaining,[2],106% (inactive)
same,viability,[2],101%
same,inhibition,[3],3.51% (inactive)
same,fold change,[4]; [9],0.876 (inactive)
same,fold change,[4]; [10],1.28
same,cell count,[4]; [11],8840
same,cell count,[4]; [12],10100
same,z-score,[5]; [13],0.139 (inactive)
same,z-score,[5]; [14],-0.0326
same,luciferase signal,[6],76 AU (inactive)
C=C(C)C1CC=C(C(=O)O)CC1 (stereo unspecified),inhibition,[3],7.19% (inactive)
same,fold change,[4]; [9],0.98 (inactive)
same,fold change,[4]; [10],1.41
same,cell count,[4]; [11],9720
same,cell count,[4]; [12],9920
same,z-score,[7],1.06 (inactive)
Oc1cc2c(cc1O)[C@@H]1c3ccc(O)c(O)c3OC[C@]1(O)C2,inhibition,[3],1.84% (inactive)
same,fold change,[4]; [9],0.884 (inactive)
same,fold change,[4]; [10],0.956
same,cell count,[4]; [11],9250
same,cell count,[4]; [12],10500
same,z-score,[5]; [13],-0.379 (inactive)
same,z-score,[5]; [14],0.131
same,luciferase signal,[6],28 AU (inactive)
O=C(O)c1cc2cc(Cc3cccnc3)ccc2o1,parasite load remaining,[2],124% (inactive)
same,viability,[2],73.4%
same,inhibition,[3],4.63% (inactive)
same,fold change,[4]; [9],0.956 (inactive) and 0.926 (inactive)
same,fold change,[4]; [10],0.671 and 1.19
same,cell count,[4]; [11],10100 and 5310
same,cell count,[4]; [12],10600 and 5730
same,z-score,[7],0.16 (inactive)
C=C(C)[C@@H]1CC[C@]2(CO)CC[C@]3(C)[C@H](CC[C@@H]4[C@@]5(C)CC[C@H](O)C(C)(C)[C@@H]5CC[C@]43C)[C@@H]12,parasite load remaining,[2],104% (inactive)
same,viability,[2],78.6%
same,inhibition,[3],1.58% (inactive)
same,fold change,[4]; [9],0.941 (inactive)
same,fold change,[4]; [10],0.65
same,cell count,[4]; [11],8530
same,cell count,[4]; [12],9060
same,luciferase signal,[6],44 AU (inactive)
CC(=O)NC(CC(C)C)C(=O)O (stereo unspecified),inhibition,[3],4.75% (inactive)
same,remaining NAD,[8],10 nM (inactive)
CC(=O)[C@@]1(O)CC[C@H]2[C@@H]3C=C(Cl)C4=CC(=O)[C@@H]5C[C@@H]5[C@]4(C)[C@H]3CC[C@@]21C,inhibition,[3],3.58% (inactive)
same,remaining NAD,[8],10 nM (inactive)
same,luciferase signal,[6],32 AU (inactive)
CN(C)CC/C=C1/c2ccccc2Sc2ccc(Cl)cc21,survival,[1],1.25 (inactive)
same,parasite load remaining,[2],63.4% (inactive)
same,viability,[2],75.2%
same,inhibition,[3],-16.6% (inactive)
same,remaining NAD,[8],10 nM (inactive)
CC(C)c1c(O)ccc2c1CC[C@H]1C(C)(C)CCC[C@]21C,inhibition,[3],-7.32% (inactive)
same,luciferase signal,[6],20 AU (inactive)
CC[C@H]1OC(=O)[C@H](C)C(=O)[C@H](C)[C@@H](O[C@@H]2O[C@H](C)C[C@H](N(C)C)[C@H]2O)[C@](C)(OC)C[C@@H](C)C(=O)[C@H](C)[C@H]2N(CCCCn3cnc(-c4cccnc4)c3)C(=O)O[C@]12C,inhibition,[3],-10.3% (inactive)
same,remaining NAD,[8],10 nM (inactive)
same,luciferase signal,[6],48 AU (inactive)
O=C(O)c1cc(O)c2c(c1)[C@H]([C@H]1c3cc(C(=O)O)cc(O)c3C(=O)c3c(O[C@@H]4O[C@H](CO)[C@@H](O)[C@H](O)[C@H]4O)cccc31)c1cccc(O[C@@H]3O[C@H](CO)[C@@H](O)[C@H](O)[C@H]3O)c1C2=O,inhibition,[3],6.02% (inactive)
same,remaining NAD,[8],11 nM (inactive)
same,luciferase signal,[6],76 AU (inactive)
C=C1C[C@]23C[C@@]1(O)CC[C@H]2[C@@]12C=C[C@H](O)[C@@](C)(C(=O)O1)[C@H]2[C@@H]3C(=O)O,survival,[1],1.25 (inactive)
same,parasite load remaining,[2],101% (inactive)
same,viability,[2],80.4%
same,inhibition,[3],-0.284% (inactive)
same,fold change,[4]; [9],0.973 (inactive)
same,fold change,[4]; [10],0.674
same,cell count,[4]; [11],8110
same,cell count,[4]; [12],8340
same,luciferase signal,[6],40 AU (inactive)
CC(=O)OCC(=O)[C@@]12OC3(CCCC3)O[C@@H]1C[C@H]1[C@@H]3CCC4=CC(=O)C=C[C@]4(C)[C@@]3(F)[C@@H](O)C[C@@]12C,inhibition,[3],2.31% (inactive)
same,z-score,[5]; [13],0.316 (inactive)
same,z-score,[5]; [14],0.335
same,remaining NAD,[8],10 nM (inactive)
same,luciferase signal,[6],44 AU (inactive)
COC(=O)[C@H]1[C@H]2C[C@H]3c4[nH]c5ccccc5c4CCN3C[C@@H]2CC[C@@H]1O,survival,[1],13.8 (inactive)
same,parasite load remaining,[2],108% (inactive) and 79.2% (inactive)
same,viability,[2],116% and 77.6%
same,inhibition,[3],7.89% (inactive)
same,fold change,[4]; [9],0.836 (inactive)
same,fold change,[4]; [10],1.95
same,cell count,[4]; [11],8660
same,cell count,[4]; [12],10400
same,luciferase signal,[6],44 AU (inactive)
CCCCCC(=O)O[C@]1(C(C)=O)CC[C@H]2[C@@H]3CCC4=CC(=O)CC[C@]4(C)[C@H]3CC[C@@]21C,inhibition,[3],-2.17% (inactive)
same,remaining NAD,[8],10 nM (inactive)
same,luciferase signal,[6],44 AU (inactive)
CC(=O)O[C@H]1C[C@@]2(C)[C@@H](C[C@@H](O)[C@H]3[C@@]4(C)CC[C@@H](O)[C@@H](C)[C@@H]4CC[C@@]32C)/C1=C(\CCC=C(C)C)C(=O)O,survival,[1],5.08 (inactive)
same,parasite load remaining,[2],64.8% (inactive)
same,viability,[2],78.6%
same,inhibition,[3],4.42% (inactive)
same,remaining NAD,[8],10 nM (inactive)
same,luciferase signal,[6],128 AU (inactive)
CO[C@H]1C[C@H](O[C@@H]2/C(C)=C/C[C@@H]3C[C@@H](C[C@]4(CC[C@H](C)[C@@H](C5CCCCC5)O4)O3)OC(=O)[C@@H]3C=C(C)/C(=N/O)[C@H]4OC/C(=C\C=C\[C@@H]2C)[C@]43O)O[C@@H](C)[C@@H]1O,inhibition,[3],-18% (inactive)
same,remaining NAD,[8],23 nM (inactive)
same,luciferase signal,[6],36 AU (inactive)
CC(=O)N[C@@H](CC(=O)O)C(=O)O,parasite load remaining,[2],117% (inactive)
same,viability,[2],106%
same,inhibition,[3],3.38% (inactive)
same,fold change,[4]; [9],0.841 (inactive)
same,fold change,[4]; [10],1.57
same,cell count,[4]; [11],8620
same,cell count,[4]; [12],10300
CC1=CC(=O)C2=C(C)CC[C@@H]3[C@H](OC(=O)[C@H]3C)[C@@H]12,survival,[1],21.9 (inactive)
same,parasite load remaining,[2],69.2% (inactive)
same,viability,[2],75.3%
same,inhibition,[3],-50% (inactive)
same,fold change,[4]; [9],0.934 (inactive)
same,fold change,[4]; [10],0.653
same,cell count,[4]; [11],9100
same,cell count,[4]; [12],9750
same,luciferase signal,[6],76 AU (inactive)
C[C@@H]1O[C@@H](OC[C@H]2O[C@@H](Oc3c(-c4ccc(OCCO)c(OCCO)c4)oc4cc(OCCO)cc(O)c4c3=O)[C@H](O)[C@@H](O)[C@@H]2O)[C@H](O)[C@H](O)[C@H]1O,inhibition,[3],-5.09% (inactive)
same,remaining NAD,[8],10 nM (inactive)
same,luciferase signal,[6],72 AU (inactive)
O=C(OC[C@H]1O[C@@H](OC(=O)c2cc(O)c(O)c(OC(=O)c3cc(O)c(O)c(O)c3)c2)[C@H](OC(=O)c2cc(O)c(O)c(OC(=O)c3cc(O)c(O)c(O)c3)c2)[C@@H](OC(=O)c2cc(O)c(O)c(OC(=O)c3cc(O)c(O)c(O)c3)c2)[C@@H]1OC(=O)c1cc(O)c(O)c(OC(=O)c2cc(O)c(O)c(O)c2)c1)c1cc(O)c(O)c(OC(=O)c2cc(O)c(O)c(O)c2)c1,inhibition,[3],12.6% (inactive)
same,remaining NAD,[8],10 nM (inactive)
same,luciferase signal,[6],32 AU (inactive)
CC[C@@H](C(=O)[C@@H](C)[C@@H](O)[C@H](C)CCc1ccc(C)c(O)c1C(=O)O)[C@H]1O[C@](CC)([C@H]2CC[C@](O)(CC)[C@H](C)O2)C[C@@H]1C,parasite load remaining,[2],-0.295% (active)
same,viability,[2],110%
same,inhibition,[3],-6.18% (inactive)
same,fold change,[4]; [9],1.02 (inactive)
same,fold change,[4]; [10],1.03
same,cell count,[4]; [11],2440
same,cell count,[4]; [12],2390
same,luciferase signal,[6],44 AU (inactive)
C[N+](C)(C)CCOP(=O)([O-])OP(=O)(O)OC[C@H]1O[C@@H](n2ccc(N)nc2=O)[C@H](O)[C@@H]1O,inhibition,[3],-4.56% (inactive)
same,remaining NAD,[8],10 nM (inactive)
same,luciferase signal,[6],76 AU (inactive)
C[C@@H]1O[C@@H](O[C@H]2[C@H](Oc3cc(O)c4c(c3)O[C@H](c3ccc(O)cc3)CC4=O)O[C@H](CO)[C@@H](O)[C@@H]2O)[C@H](O)[C@H](O)[C@H]1O,survival,[1],7.67 (inactive)
same,parasite load remaining,[2],153% (inactive) and 66.6% (inactive)
same,viability,[2],111% and 77.6%
same,inhibition,[3],4.72% (inactive)
same,fold change,[4]; [9],0.866 (inactive)
same,fold change,[4]; [10],1.55
same,cell count,[4]; [11],9380
same,cell count,[4]; [12],10800
same,luciferase signal,[6],60 AU (inactive)

# — PubChem BioAssay
